Measurements taken from PubChem BioAssay AID1903 (Southern Research Specialized Biocontainment Screening …, 2009).
Out of some 310,000 compounds screened, about 1,200 (0.39%) were called active. How the calls were made is not given here. Only a sample is shown. Entries with a potency or affinity are not part of this list.

biological target: Large T antigen (Simian virus 40) (UniProt P03070); assay: TAg ATPase/helicase activity blockers – biochemical (AID 1903); details: SV40 large T antigen ATPase/helicase inhibition assay; at 20 µM; stronger effect = higher value
Sequence (P03070 whole entry, looked up): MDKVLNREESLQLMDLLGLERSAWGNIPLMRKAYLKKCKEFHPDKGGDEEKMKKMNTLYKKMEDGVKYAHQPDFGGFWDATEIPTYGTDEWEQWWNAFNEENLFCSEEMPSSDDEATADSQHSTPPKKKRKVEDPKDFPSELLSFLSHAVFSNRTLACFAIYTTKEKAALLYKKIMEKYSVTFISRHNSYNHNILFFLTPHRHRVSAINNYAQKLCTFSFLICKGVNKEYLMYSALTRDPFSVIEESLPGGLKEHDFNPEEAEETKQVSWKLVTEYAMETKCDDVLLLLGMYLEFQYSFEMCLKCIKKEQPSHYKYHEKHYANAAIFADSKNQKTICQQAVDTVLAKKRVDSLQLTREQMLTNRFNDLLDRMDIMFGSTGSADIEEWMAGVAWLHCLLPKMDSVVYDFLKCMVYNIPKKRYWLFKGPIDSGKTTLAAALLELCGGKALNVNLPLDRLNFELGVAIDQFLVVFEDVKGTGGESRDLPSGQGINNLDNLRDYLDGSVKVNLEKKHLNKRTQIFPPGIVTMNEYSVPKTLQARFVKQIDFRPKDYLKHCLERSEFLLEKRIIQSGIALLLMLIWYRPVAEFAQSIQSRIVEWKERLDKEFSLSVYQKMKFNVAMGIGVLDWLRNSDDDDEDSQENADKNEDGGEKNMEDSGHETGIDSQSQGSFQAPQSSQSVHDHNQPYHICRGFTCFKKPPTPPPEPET

inhibition, inactive:
O=C(CSc1nnnn1C1CCCC1)Nc1ccccc1F 14%
COC(=O)c1sc(-c2cccs2)cc1N 20%
CC(=O)Nc1nnc(SCc2ccc(C(=O)Nc3ccccc3F)cc2)s1 5.26%
CC1(C)CC(=O)C(N=Nc2ccc(-c3ccccc3)cc2)=C(O)C1 28.9%
Oc1ccc(N=Nc2ccccc2)cc1 18.4%
O=C(NC1=NN(c2ccccc2)CC1)Nc1ccccc1F -6.18%
O=C(O)c1ccccc1C(=O)Nc1ccccc1NC(=O)c1ccccc1C(=O)O 5.06%
CCCSc1oc(-c2ccco2)nc1S(=O)(=O)c1ccccc1 1.06%
COc1cc(SC)ccc1C(=O)NCCc1c[nH]c2ccccc12 8.89%
CC(C)(C)NC(=O)CSCc1c(Cl)cccc1Cl 3.06%
COc1ccc(OC)c(-c2c3c([nH]c(=S)c2C#N)CCCC3)c1 20.7%
N#Cc1c(-c2ccc(Cl)cc2)c2c([nH]c1=S)CCCC2 25.6%
COc1ccc(-c2c3c([nH]c(=S)c2C#N)CCC3)cc1 34.4%
N#Cc1c(-c2ccncc2)c2c([nH]c1=S)CCCC2 16.1%
O=C(CN1C(=O)/C(=C/c2ccc(C(F)(F)F)cc2)Sc2ccccc21)NCCCN1CCOCC1 6.23%
O=[N+]([O-])c1ccc(N2CCN(c3ccccn3)CC2)c(Cl)c1 9.91%
CSc1nnc(-c2ccco2)c(-c2ccco2)n1 54.2%
O=C(CSc1nnc(-c2ccco2)c(-c2ccco2)n1)c1ccccc1 -0.39%
COc1ccc(-n2nnnc2SCC(=O)NCCc2ccccc2)cc1OC 5.41%
Cc1cccc(-c2noc(CNC(=O)c3ccc4c(c3)OCO4)n2)c1 9.48%
CC(CCc1ccccc1)NC(=O)CCc1cn(C)c2ccccc12 (centres undefined) 8.16%
CCCCC(CC)CNC(=O)c1ncn[nH]1 (centres undefined) 9.07%
CCCCC(CC)CNC(=O)c1cccs1 (centres undefined) 0.58%
CC1(C)CN(c2ccc(F)cc2)C1=O 10%
CC1(C)CN(c2ccc(N3CC(C)(C)C3=O)cc2)C1=O 7.74%
CC1CCCC(C)N1/N=C/c1ccc(O)c(O)c1 (centres undefined) 32.1%
Oc1ccc(N=Cc2ccc(OCc3ccccc3)cc2)cc1 15.6%
COc1ccc(/C=N/N=C/c2ccc(OC)c(O)c2)cc1O 1.26%
Oc1ccc(/C=N/N=C/c2ccc(O)cc2)cc1 27.4%
